D1 PAM – human D1 dopamine receptor positive modulation; HEK293 TREx D1 cells, calcium flux, dopamine EC20 potentiation; 360,000 tested, 0.036% active; P21728; potentiation, % at 10 µM; in the data active means potentiation above about 30%
Target sequence (P21728 whole entry, looked up): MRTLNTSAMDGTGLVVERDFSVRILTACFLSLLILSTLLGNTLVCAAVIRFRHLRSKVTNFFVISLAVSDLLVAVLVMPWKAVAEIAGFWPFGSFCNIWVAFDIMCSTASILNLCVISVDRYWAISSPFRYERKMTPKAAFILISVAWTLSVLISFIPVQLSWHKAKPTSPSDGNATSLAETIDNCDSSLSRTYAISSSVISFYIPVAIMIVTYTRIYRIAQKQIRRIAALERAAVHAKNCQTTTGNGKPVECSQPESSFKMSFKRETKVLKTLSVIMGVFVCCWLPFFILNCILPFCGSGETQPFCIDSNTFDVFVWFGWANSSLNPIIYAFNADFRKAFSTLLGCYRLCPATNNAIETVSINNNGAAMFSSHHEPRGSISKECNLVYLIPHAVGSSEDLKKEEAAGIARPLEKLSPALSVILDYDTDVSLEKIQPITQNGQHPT
TRHR PAM – allosteric enhancers of human TRH receptor | P34981 | TRHR cells, fluo-8 calcium fluorescence, EC20 TRH enhancement | enhancement, % at 2 µM | 360,000 tested, 0.66% active; in the data active means enhancement above about 30%
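Enhancer read-out: after compound pinning and an initial kinetic agonist-mode read, an EC20 of TRH (10 nM final) was injected and fluo-8 calcium signal (Ex 480/Em 530) followed at 1 s/cycle for 100 cycles in TRHR-expressing cells.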
D1 agonist – activates the human D1 dopamine receptor. P21728. HEK293 T-REx D1 cells, calcium flux, agonist mode. activation, % at 2 µM. 360,000 tested, 1% active
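Tetracycline-induced HEK293 TREx D1 cells, force-coupled to calcium signalling, were dye-loaded with a no-wash calcium kit. Compound was pin-added after a 10 s baseline. Fluorescence was read kinetically at 1 cycle/s for 180 s, with calcium rises flagged as agonism.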
D1 antagonist – antagonists of human D1 dopamine receptor. P21728. HEK293 TREx D1 cells, calcium flux, dopamine EC80; stronger effect = lower value. activity change, negative = inhibition, % at 10 µM. 360,000 tested, 3.2% active; in the data active means activity change below about -30%
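Tetracycline-induced HEK293 T-REx cells with force-coupled D1 receptor were loaded with a no-wash calcium dye. Compound was added after a 10 s baseline and read kinetically for 180 s; EC80 dopamine was then added and calcium flux followed another 180 s.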
TRHR agonist – activates the human TRH receptor. P34981. TRHR cells, calcium flux fluo-8, FDSS agonist mode. activation, % at 2 µM. 360,000 tested, 0.18% active. AID 493084
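Agonist-mode FDSS calcium read (Ex 480/Em 530, 1 s cycles) in 1536-well TRHR cells with fluo-8 dye, after 10-cycle baseline and 23 nL compound addition; TRH at EC20 (10 nM final) added afterwards for the enhancer phase.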
Large screens that a line does not name were inactive; ! = not active in a repeat. Most compounds without a hit are left out; they make up all but 4.7% or so of the library. Unless noted, no stated cut-off is given here; in the data, active means activation above about 30%; inactive means the rest.

O=C(CSc1nnc(CCCN2C(=O)c3cccc4cccc(c34)C2=O)n1-c1ccccc1)N1CCCCC1	D1 antagonist -79
N#Cc1ccc(OC(=O)c2cc(-c3ccc(Cl)cc3)on2)cc1	D1 antagonist -38
C/C(=N\OCC(=O)OCC(=O)NC(=O)c1ccccc1)c1ccc2c(c1)OCO2	D1 antagonist -40
CCOC(=O)N1CCc2c(sc3c2c(=O)n(-c2ccc(Cl)cc2)c(=O)n3CC(=O)c2ccc(F)cc2)C1	D1 antagonist -31
CCOC(=O)c1c(-c2cccs2)csc1NC(=O)C(C)(C)C	D1 agonist 34
COC(=O)c1nn(-c2cccc(C(F)(F)F)c2)c(=O)cc1Sc1ccccn1	TRHR PAM 39
COc1ccccc1-c1noc(-c2ccccc2)n1	none
CCN(CC(=O)Nc1c(F)cccc1F)C(=O)Cn1[nH]c(=O)c2ccccc2c1=O	D1 antagonist -50
Cn1c(=O)[nH]c(=O)c2c1nc(SCC(O)CO)n2Cc1ccccc1Cl (centres undefined)	D1 antagonist -64.0
COc1cccc(CC(=O)OCC(=O)NNC(=O)c2ccc([N+](=O)[O-])cc2)c1	none
CN(C)CCNC(=O)C(=O)NCC(c1cccnc1)N1CCN(c2ccc(F)cc2)CC1 (centres undefined)	none
CCNC(=S)N(Cc1ccccc1)Cc1nc2ccccc2c(=O)[nH]1	D1 antagonist -31
O=C(NC1CCCCC1)N(Cc1nc2ccccc2c(=O)[nH]1)C1CCCC1	D1 antagonist -64.2
Cc1ccc(-c2onc(C)c2C)cc1S(=O)(=O)N1CCN(c2ccccc2F)CC1	none
Cc1csc2nc(COC(=O)COc3ccccc3F)cc(=O)n12	D1 antagonist -46
Cc1cc(=O)oc2cc(OCc3ccc(C(=O)N4CCN(c5ccc([N+](=O)[O-])cc5)CC4)cc3)ccc12	none
Cc1ccc(S(=O)(=O)NCCSc2nnnn2-c2ccccc2)cc1	none
COc1cccc(NC(=O)COC(=O)C2CC(=O)N(c3ccc(C)cc3)C2)c1 (centres undefined)	none
COc1ccc(CC2(CO)CCN(CC3=Cc4cc(Cl)ccc4OC3)CC2)cc1	none
CCN(CC)CCCN(Cc1cc2cc3c(cc2[nH]c1=O)OCCO3)C(=O)Nc1ccc(F)cc1	TRHR PAM 32.0
CC1S/C(=N/N=C/c2ccco2)N(Cc2ccccc2)C1=O (centres undefined)	D1 antagonist -40.4
CCCCCCOC(=O)C[N+](C)(C)CCOC1CC2CCC1(C)C2(C)C (centres undefined)	D1 agonist 92
O=[S+]([O-])(c1ccc2c(c1)OCCO2)N1CCN([S+](=O)([O-])c2ccc(F)cc2Br)CC1	none
Cc1nc(SCC(=O)Nc2cc(C)on2)c2c(=O)n(C)c(=O)n(C)c2n1	D1 antagonist -63.9
Cc1cccnc1N(C(=O)Nc1ccccc1)C1=NCC(C)(C)S1	none
CCN(CC)S(=O)(=O)c1ccc(NC2CCN(Cc3ccccc3)CC2)nc1	D1 agonist 34, D1 antagonist -38
O=[N+]([O-])c1cccc(NC(=S)NCc2ccncc2)c1	D1 antagonist -40
CCNC(=O)NC(=O)CN(C)c1ccccc1	TRHR PAM 34
Cc1ccc(S(=O)(=O)N(C)CC(=O)OCC(=O)NCCN2C(=O)CSC2=O)cc1	none
COCCNC(=O)c1ccc(NS(=O)(=O)c2ccc3[nH]c(=O)[nH]c3c2)cc1	none
CCOCCCNC(=S)N1CCN(c2nc(-c3ccccc3)cs2)CC1	none
COc1ccc(CCn2c3c(c(=O)[nH]c2=O)C(NC(=O)c2ccccc2)(C(F)(F)F)C(=O)N3)cc1OC (centres undefined)	none
Cc1ccc2c(c1)[C@@H]1CN(C)CC[C@@H]1N2S(=O)(=O)c1ccc([N+](=O)[O-])cc1	D1 agonist 60
CC(Cl)OC(=O)Nc1cccc2cccnc12 (centres undefined)	none
CC1CN(C(=O)Nc2ccc(C(=O)NCCc3ccccc3)cc2)c2ccccc2S1 (centres undefined)	none
N#Cc1nc(-c2ccc(OCc3ccccc3)cc2)oc1N1CCC(C(N)=O)CC1	D1 antagonist -36
COc1ccc(CCNc2ccc(S(=O)(=O)N3CCN(C)CC3)cc2[N+](=O)[O-])cc1	D1 antagonist -32
COc1ccccc1CNC(=O)C1CCCN(C(=O)c2cnn(-c3ccc(F)cc3)c2-n2cccc2)C1 (centres undefined)	none
COc1ccc2nc(NC(=O)c3nc(S(=O)(=O)Cc4cccc(C)c4)ncc3Cl)sc2c1	D1 antagonist -30.8
COc1cccc(NC(=O)CSc2nc(=O)n(Cc3ccccn3)c3c2CCC3)c1	none (no result: D1 antagonist)
CC1=Nc2cc(C(=O)N3CCCCC3)ccc2Sc2ccc(C)cc21	D1 antagonist -43.5!
O=C(c1ccc(N2CCCC2=O)cc1)N1CCN(c2ccccc2Cl)CC1	D1 antagonist -49
Cc1oc2ccc(O)c(CN3CCCCCC3)c2c1C(=O)Nc1cccc(Cl)c1C	none
Cn1c(Cn2c(=O)sc3ccccc32)nnc1SCC(=O)N1CCN(c2ccccc2)CC1	none
CCOc1ccc(NC(=O)Cn2cc(C(=O)c3ccc(OC)cc3)c(=O)c3cc4c(cc32)OCO4)cc1	none
O=C(O)CCCNS(=O)(=O)c1cccs1	D1 antagonist -58.3
COc1ccc(N(CC(=O)NCc2ccccc2)C(=O)CCC(=O)Nc2cc(C)ccn2)c(OC)c1	none
CC(C)Cc1nnc(NC(=O)CCNC(=O)c2ccco2)s1	none
O=C(Nc1ccc(Cl)c(Cl)c1)N1CCC(c2ccccc2)C1 (centres undefined)	D1 antagonist -43
CCC(C)NCCCOc1c(C)cc(C)cc1Br (centres undefined)	D1 agonist 32.2
COc1ccc(CNc2n[nH]c(-c3ccco3)n2)cc1OC	none
c1ccc(CNCc2nnc(-c3cc4ccccc4[nH]3)s2)cc1	none
CCCn1nc(C(=O)N2CCc3ccccc32)c2ccccc2c1=O	none
Cc1ccc(NC2=NC3(CCCCC3)N=C(N)N2)c(C)c1	D1 antagonist -66
Cc1ccccc1OCCSc1nc2ccc(NC(=O)c3ccccc3)cc2s1	D1 antagonist -33
CN1CCN(C(=O)CSc2ccc(C(F)(F)F)cc2[N+](=O)[O-])CC1	D1 antagonist -65
COc1ccc2c(CC(=O)Nc3cccc(S(=O)(=O)N4CCOCC4)c3)coc2c1	D1 antagonist -87
CCN(CC)N=Nc1ccc(S(=O)(=O)Nc2c(C)n(C)n(-c3ccccc3)c2=O)cc1	none
O=C(O)c1ccc2c(c1)C(=O)N([C@]1(C(=O)O)CC1c1ccccc1)C2=O (some centres undefined)	none
Cc1ccc(O)c(NC(=O)CSc2n[nH]c(C)c2[N+](=O)[O-])c1	D1 antagonist -34
O=C(O)C1CCN(C(=O)c2csc(-c3ccc4c(c3)CCO4)n2)CC1	D1 antagonist -34
CCOC(=O)N1CCN(C(=O)CSCc2nc(-c3ccccc3C)oc2C)CC1	D1 antagonist -34
CC(OC(=O)c1cc(S(=O)(=O)N2CCOCC2)ccc1F)C(=O)NC1CCCC1 (centres undefined)	none

From PubChem BioAssay
